The results in this text go back to PubChem BioAssay (NCI).

Assay [1] is described as follows: NCI Yeast Anticancer Drug Screen. Data for the rad50 strain (AID 155).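 Note: 0% = growth of vehicle-only cultures of the same strain.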 To be noted: S. cerevisiae rad50 strain growth inhibition, active compounds read high. In outline:
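Cells are treated with compound, grown, and their growth is then scored against vehicle-only cultures of the same repair-deficient yeast strain.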

Assay [2] can be described thus: NCI Yeast Anticancer Drug Screen. Data for the mec2-1 strain (AID 157). The conditions noted are these: S. cerevisiae mec2-1 strain, active compounds read high. In outline: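 mec2-1 yeast strain, carrying an alteration in DNA damage repair or cell cycle control, was exposed to compounds; growth inhibition was measured relative to vehicle-treated controls.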
Assay [3] is described as follows: NCI Yeast Anticancer Drug Screen. Data for the sgs1 mgt1 strain (AID 161).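 Note: 0% = growth of cultures given vehicle only.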 To be noted: S. cerevisiae sgs1 mgt1 strain, active compounds read high. In short, it runs like this:
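Growth of a repair-deficient yeast mutant was monitored after compound treatment and expressed as inhibition relative to vehicle-treated cultures.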

A short description of assay [4]: NCI Yeast Anticancer Drug Screen. Data for the cln2 rad14 strain (AID 165).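 Note: 0% = growth equal to vehicle treated cultures.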 To be noted: S. cerevisiae cln2 rad14 strain, active compounds read high. In short, it runs like this: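 Yeast carrying cln2 and rad14 alterations (cell cycle control and DNA damage repair) were exposed to compounds. Growth inhibition was measured against vehicle-treated controls.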
A short description of assay [5]: NCI Yeast Anticancer Drug Screen. Data for the bub3 strain (AID 167). The conditions noted are these: S. cerevisiae bub3 mutant strain, active compounds read high. In outline: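 Part of a panel of yeast mutants defective in DNA damage repair or cell cycle regulation. Each strain is grown with compound, and inhibition is calculated relative to solvent-treated cultures.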

Assay [6] in a line: NCI Yeast Anticancer Drug Screen. Data for the mlh1 rad18 strain (AID 175). The conditions noted are these: S. cerevisiae mlh1 rad18 strain growth inhibition, active compounds read high. In outline:
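Growth inhibition of the yeast strain was measured after compound exposure and expressed relative to vehicle-treated controls. The strain carries defined defects in DNA damage repair.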

Where [7] appears, read: at 5.0 µM (retest, dose inferred, filed as 0.5).
Setting [8] is: at 50.0 µM (retest, dose inferred, filed as 5.0).

This is part of a sample that, as a whole, favours compounds with a hit. Of some 79,000 tested, about 15% had one in any assay. Values without a mark were called inactive. Calls of active or inactive are those of the source. Cut-off read from the data, not from the text of the source: active = growth inhibition above about 70%; inactive = the rest.

On to `C/C(=C/c1ccccc1)C(=O)C1C(c2ccccc2)CC(O)C(C)C1c1ccccc1` (stereo not given), for which the growth inhibition was 11% in assay [1] (setting [7]); 86% (active) in assay [1] (setting [8]); 82.2% (active) in assay [1] (at 50.0 µM); 1% in assay [2] (setting [7]); 81% (active) in assay [2] (setting [8]); 91.2% (active) in assay [2] (at 50.0 µM). For the same compound, the growth inhibition in assay [3] (setting [7]) is 10%; in assay [3] (setting [8]) it was 86% (active); in assay [3] (at 50.0 µM), 82.3% (active); in assay [4] (setting [7]), -4%; in assay [4] (setting [8]) it was 89% (active); in assay [4] (at 50.0 µM), 88.4% (active). The growth inhibition is -5% in assay [5] (setting [7]); 82% (active) in assay [5] (setting [8]); 77.8% (active) in assay [5] (at 50.0 µM); 16% in assay [6] (setting [7]); 90% (active) in assay [6] (setting [8]); 86.5% (active) in assay [6] (at 50.0 µM).
With `CCN(CC)CCOc1ccc(/C=C(\C#N)c2ccc(OC)cc2)cc1`, the growth inhibition in assay [1] (setting [7]) is 24%; in assay [1] (setting [8]), 83% (active); in assay [1] (at 50.0 µM) it was 74.5% (active); in assay [2] (setting [7]), 17%; in assay [2] (setting [8]), 96% (active); in assay [2] (at 50.0 µM) it was 62.5%. Besides, the growth inhibition is 40% in assay [3] (setting [7]); 97% (active) in assay [3] (setting [8]); 85.9% (active) in assay [3] (at 50.0 µM); 34% in assay [4] (setting [7]); 90% (active) in assay [4] (setting [8]); 82.8% (active) in assay [4] (at 50.0 µM). Moreover, the growth inhibition in assay [5] (setting [7]) was 44%; in assay [5] (setting [8]) it was 95% (active); in assay [5] (at 50.0 µM) it was 68.5%; in assay [6] (setting [7]) it was 24%; in assay [6] (setting [8]), 84% (active); in assay [6] (at 50.0 µM) it was 75.8% (active).
As for `CC1(C)CC([P+](c2ccccc2)(c2ccccc2)c2ccccc2)=NN1`, the growth inhibition is 66% in assay [1] (setting [7]); 91% (active) in assay [1] (setting [8]); 76.2% (active) in assay [1] (at 50.0 µM); 41% in assay [2] (setting [7]); 84% (active) in assay [2] (setting [8]); 77.5% (active) in assay [2] (at 50.0 µM). For the same compound, the growth inhibition is 60% in assay [3] (setting [7]); 89% (active) in assay [3] (setting [8]); 79.5% (active) in assay [3] (at 50.0 µM); 48% in assay [4] (setting [7]); 81% (active) in assay [4] (setting [8]); 46% in assay [4] (at 50.0 µM). Besides, the growth inhibition in assay [5] (setting [7]) was 71% (active); in assay [5] (setting [8]), 91% (active); in assay [5] (at 50.0 µM) it was 83.5% (active); in assay [6] (setting [7]), 56%; in assay [6] (setting [8]), 83% (active); in assay [6] (at 50.0 µM), 79.5% (active).
As for `O=C1C=CC(=O)N1C1c2ccccc2-c2ccccc21`, the growth inhibition in assay [1] (setting [7]) is 99% (active); in assay [1] (setting [8]) it was 99% (active); in assay [1] (at 50.0 µM), 99.5% (active); in assay [2] (setting [7]) it was 100% (active); in assay [2] (setting [8]), 100% (active); in assay [2] (at 50.0 µM) it was 99.1% (active). Besides, the growth inhibition in assay [3] (setting [7]) is 99% (active); in assay [3] (setting [8]), 100% (active); in assay [3] (at 50.0 µM) it was 99.5% (active); in assay [4] (setting [7]), 77% (active); in assay [4] (setting [8]) it was 99% (active); in assay [4] (at 50.0 µM), 98% (active). In addition, the growth inhibition in assay [5] (setting [7]) is 100% (active); in assay [5] (setting [8]), 100% (active); in assay [5] (at 50.0 µM), 99.5% (active); in assay [6] (setting [7]), 99% (active); in assay [6] (setting [8]), 99% (active); in assay [6] (at 50.0 µM) it was 97.1% (active).
As to `CC(=O)OC1CCC23COC(CC(C)C2C)C3(Br)C1` (stereo not given), the growth inhibition is -5% in assay [1] (setting [7]); 12% in assay [1] (setting [8]); -19.5% in assay [1] (at 50.0 µM); 13% in assay [2] (setting [7]); 8% in assay [2] (setting [8]); 4.2% in assay [2] (at 50.0 µM). Also, the growth inhibition in assay [3] (setting [7]) is 2%; in assay [3] (setting [8]), 8%; in assay [3] (at 50.0 µM), 1.4%; in assay [4] (setting [7]) it was -2%; in assay [4] (setting [8]), -5%; in assay [4] (at 50.0 µM), 52.3%. In addition, the growth inhibition in assay [5] (setting [7]) is 6%; in assay [5] (setting [8]) it was 1%; in assay [5] (at 50.0 µM), -4.55%; in assay [6] (setting [7]), 3%; in assay [6] (setting [8]), -4%; in assay [6] (at 50.0 µM), 1.7%.
Take `COC(=O)[C@H]1O[C@H]1c1ccncc1`: the growth inhibition was 0% in assay [1] (setting [7]); -5% in assay [1] (setting [8]); 18.2% in assay [1] (at 50.0 µM); 3% in assay [2] (setting [7]); -2% in assay [2] (setting [8]); 1.65% in assay [2] (at 50.0 µM). Besides, the growth inhibition in assay [3] (setting [7]) was 5%; in assay [3] (setting [8]), -2%; in assay [3] (at 50.0 µM) it was 18.2%; in assay [4] (setting [7]) it was -1%; in assay [4] (setting [8]), -17%; in assay [4] (at 50.0 µM) it was 53.8%. Besides, the growth inhibition is 3% in assay [5] (setting [7]); -2% in assay [5] (setting [8]); 6.2% in assay [5] (at 50.0 µM); 0% in assay [6] (setting [7]); -13% in assay [6] (setting [8]); 8.2% in assay [6] (at 50.0 µM).
On to `CCOc1cc(/C=N/NC(=S)NC23CC4CC(CC(C4)C2)C3)ccc1O`, for which the growth inhibition is -3% in assay [1] (setting [7]); 11% in assay [1] (setting [8]); 40.6% in assay [1] (at 50.0 µM); -5% in assay [2] (setting [7]); 30% in assay [2] (setting [8]); 40.5% in assay [2] (at 50.0 µM). Besides, the growth inhibition was 0% in assay [3] (setting [7]); 61% in assay [3] (setting [8]); 41.3% in assay [3] (at 50.0 µM); 49% in assay [4] (setting [7]); 16% in assay [4] (setting [8]); 45.1% in assay [4] (at 50.0 µM). The growth inhibition in assay [5] (setting [7]) is -7%; in assay [5] (setting [8]) it was -100%; in assay [5] (at 50.0 µM) it was 9.55%; in assay [6] (setting [7]), 1%; in assay [6] (setting [8]), 29%; in assay [6] (at 50.0 µM) it was 47.6%.
`Cc1cccc(/C=N/Nc2cc(C)c3ccccc3n2)n1`: the growth inhibition in assay [1] (setting [7]) is 10%; in assay [1] (setting [8]) it was 89% (active); in assay [1] (at 50.0 µM) it was 96.8% (active); in assay [2] (setting [7]), 10%; in assay [2] (setting [8]) it was 96% (active); in assay [2] (at 50.0 µM) it was 89.2% (active). Moreover, the growth inhibition was 16% in assay [3] (setting [7]); 96% (active) in assay [3] (setting [8]); 97.8% (active) in assay [3] (at 50.0 µM); 5% in assay [4] (setting [7]); 86% (active) in assay [4] (setting [8]); 82.3% (active) in assay [4] (at 50.0 µM). In addition, the growth inhibition was -5% in assay [5] (setting [7]); 95% (active) in assay [5] (setting [8]); 93.6% (active) in assay [5] (at 50.0 µM); 14% in assay [6] (setting [7]); 96% (active) in assay [6] (setting [8]); 82.8% (active) in assay [6] (at 50.0 µM).
`Cc1cc(Cl)ccc1OCC(=O)Oc1c(Cl)c(Cl)c(Cl)c(Cl)c1Cl`: the growth inhibition in assay [1] (setting [7]) was 7%; in assay [1] (setting [8]), 36%; in assay [1] (at 50.0 µM), 65.8%; in assay [2] (setting [7]) it was 8%; in assay [2] (setting [8]), 13%; in assay [2] (at 50.0 µM), 73% (active). The growth inhibition in assay [3] (setting [7]) was 0%; in assay [3] (setting [8]) it was 42%; in assay [3] (at 50.0 µM), 67.6%; in assay [4] (setting [7]), -12%; in assay [4] (setting [8]), 33%; in assay [4] (at 50.0 µM), 42.8%. The growth inhibition in assay [5] (setting [7]) was -6%; in assay [5] (setting [8]), 19%; in assay [5] (at 50.0 µM), 68.9%; in assay [6] (setting [7]), 7%; in assay [6] (setting [8]) it was 50%; in assay [6] (at 50.0 µM) it was 76% (active).
`COc1ccc(C(c2cc3c(cc2O)OCO3)N2CCOCC2)cc1OC` (stereo not given): the growth inhibition in assay [1] (setting [7]) is -2%; in assay [1] (setting [8]), 39%; in assay [1] (at 50.0 µM), 77.5% (active); in assay [2] (setting [7]), -5%; in assay [2] (setting [8]) it was 59%; in assay [2] (at 50.0 µM), 86.5% (active). Besides, the growth inhibition in assay [3] (setting [7]) was -2%; in assay [3] (setting [8]) it was 43%; in assay [3] (at 50.0 µM) it was 96.5% (active); in assay [4] (setting [7]), 0%; in assay [4] (setting [8]) it was 12%; in assay [4] (at 50.0 µM), 67.5%. Further, the growth inhibition is -5% in assay [5] (setting [7]); 41% in assay [5] (setting [8]); 98% (active) in assay [5] (at 50.0 µM); -2% in assay [6] (setting [7]); 35% in assay [6] (setting [8]); 70.7% (active) in assay [6] (at 50.0 µM).
